tim10-1 inh: growth inhibitors of tim10-1 mutant yeast; inhibition, % at 20 µM; 2.2% of 330,000 active; S. cerevisiae tim10-1 ts strain growth, BacTiter-Glo, 24 h; AID 463190;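 active = inhibition of at least 40%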;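 also: mutant grown at 25 °C; 0% = DMSO wells with yeast and 100% = wells holding no yeast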
TIM10 inh: TIM10 yeast growth inhibition. 1.4% of 330,000 active. S. cerevisiae TIM10 strain growth, BacTiter-Glo luminescence, 24 h. inhibition, % at 10 µM;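 active = inhibition of 40% or more at the single tested concentration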;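 also: wild-type TIM10 isogenic control strain grown at permissive 25 °C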
tim23-1 inh: growth inhibitors of tim23-1 mutant yeast. S. cerevisiae tim23-1 growth, BacTiter-Glo luminescence, 24 h. inhibition, % at 20 µM. 1.3% of 330,000 active. AID 463212;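 active = growth inhibition of the mutant yeast at or above 50%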;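 also: temperature-sensitive mutant grown at 25 °C; plate controls were DMSO-treated mutant yeast for no effect and medium wells lacking yeast for full effect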
V-ATPase pH: alters yeast V-ATPase proton transport. 0.37% of 350,000 active. response, % at 10 µM. S. cerevisiae, pHLuorin cytosolic pH fluorescence; in the data active = response mostly above about 7.3%, no sharp cut-off; inactive = mostly below about 5.4%; also: actives read high
PfHsp90 set2: growth inhibition of yeast expressing Plasmodium Hsp90; inhibition, % at 9.4 µM; 0.32% of 310,000 active; S. cerevisiae expressing PfHsp90, BacTiter-Glo ATP, 48 h; yeast lacking PDR1 and PDR3 efflux regulators;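 active = every replicate shows inhibition above about 80%, whatever the replicate mean, limit read from the data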;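 also: 0% = DMSO neutral controls and 100% = 20 µM radicicol positive controls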
SKKanGAS inh: SKKanGAS growth inhibition; AID 1662; S. pyogenes SKKanGAS, kanamycin growth, BacTiter-Glo, 6 h; 1.3% of 300,000 active; inhibition, % at 7.5 µM;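 active = mean replicate score, as percent of positive control median, at least 50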;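 also: strain carries kanamycin resistance gene driven by streptokinase promoter and grows in 40 µg/ml kanamycin; loss of luminescence reflects streptokinase promoter inhibition or plain growth inhibition; 0% = median of DMSO wells and 100% = positive control at its reference dose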
tim10-1 conf: tim10-1 yeast growth inhibition, confirmed. shares compounds with tim10-1 inh. S. cerevisiae tim10-1 ts strain growth, BacTiter-Glo, 24 h. inhibition, % at 20 µM. 56% of 7,400 active;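 active = inhibition of yeast growth at or above a set limit in either of two repeat tests at 20 µM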;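 also: tim10-1 mutant grown at permissive 25 °C to find synthetic lethal compounds; 0% = DMSO yeast wells and 100% = medium wells without yeast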
Starred values were filed as active, the others as inactive. Only some compounds are listed: those with a hit (about 4.6% of all), similar ones and a draw of the others.

`C=CCn1c(Oc2ccc(C=O)cc2OCC)nc2c1c(=O)n(C)c(=O)n2C` gave tim10-1 inh 22, TIM10 inh 27, tim23-1 inh 28, V-ATPase pH 0, PfHsp90 set2 -17 and SKKanGAS inh -1.
Screening CC(=O)/C=C\c1ccccc1OC(=O)c1cc2ccccc2oc1=O returned tim10-1 inh 20, TIM10 inh 14, tim23-1 inh 49, V-ATPase pH -4, PfHsp90 set2 -13 and SKKanGAS inh 3.
For COc1ccc(N2CCN(c3ncnc4scc(-c5ccc(F)cc5)c34)CC2)cc1 the results were tim10-1 inh 13, TIM10 inh 12, tim23-1 inh 6, V-ATPase pH 3, PfHsp90 set2 -20 and SKKanGAS inh -6.
`O=C(COc1ccc(Br)cc1Cl)N1CCN(c2ccccn2)CC1` gave tim10-1 inh 37, TIM10 inh 9, tim23-1 inh 46, V-ATPase pH -1, PfHsp90 set2 17 and SKKanGAS inh 4.
Screening CN(C)CCCN(C(=O)c1ccc2c(c1)CCCC2)c1nc2cc3c(cc2s1)OCO3 returned tim10-1 inh 42*, TIM10 inh 17, tim23-1 inh 17, V-ATPase pH 4, PfHsp90 set2 18, SKKanGAS inh 3 and tim10-1 conf 25.
For CC(=O)Nc1cccc(NS(=O)(=O)c2ccc3c(c2)CCC(=O)N3)c1 the results were V-ATPase pH -1.
For CCOc1ccc(/C=N/NC(=S)NC2CC3CCC2C3)cc1 (stereo not drawn) the results were tim10-1 inh 32, TIM10 inh 15, tim23-1 inh 19, V-ATPase pH -1, PfHsp90 set2 0 and SKKanGAS inh 20.
For CC(C)/C(=N\NS(=O)(=O)c1ccc(Br)cc1)c1cccs1 the results were tim10-1 inh 41*, TIM10 inh 21, tim23-1 inh 36, V-ATPase pH 2, PfHsp90 set2 9, SKKanGAS inh 14 and tim10-1 conf 34*.
Cn1c(N)c(C(=O)CSc2nc(N)cc(N)n2)c(=O)n(C)c1=O was read as tim10-1 inh 5, TIM10 inh -9, tim23-1 inh 7, V-ATPase pH -2, PfHsp90 set2 5 and SKKanGAS inh -1.
O=C(NCCCn1ccnc1)Nc1ccc2c(c1)OCO2 was read as tim10-1 inh 4, TIM10 inh -11, tim23-1 inh 0, V-ATPase pH -3, PfHsp90 set2 3 and SKKanGAS inh -1.
For C=C(C)COc1ccc(-c2[nH]ncc2-c2ccc(OC)c(OC)c2)c(O)c1 the results were tim10-1 inh 46*, TIM10 inh 33, tim23-1 inh 36, PfHsp90 set2 -3, SKKanGAS inh 2 and tim10-1 conf 34*.
Screening Cc1oc(-c2ccc(Cl)cc2)nc1CS(=O)CC(=O)NC1CCCCC1 (stereo not drawn) returned tim10-1 inh 40*, TIM10 inh 32, tim23-1 inh 41, V-ATPase pH -1, PfHsp90 set2 7, SKKanGAS inh -1 and tim10-1 conf 33*.
`Nc1nc(-c2cccnc2)nc2sc3c(c12)CCCC3` gave tim10-1 inh 52*, TIM10 inh 31, tim23-1 inh 39, V-ATPase pH 2, PfHsp90 set2 16, SKKanGAS inh 6 and tim10-1 conf 33*.
Screening Cc1ccc(C)c(C(C)NC(=O)Cc2cccs2)c1 (stereo not drawn) returned tim10-1 inh 3, TIM10 inh 3, tim23-1 inh -4, V-ATPase pH -3, PfHsp90 set2 -17 and SKKanGAS inh -1.
For O=C(Nc1ccccc1Br)C1CC(=O)N(c2ccc3c4c(cccc24)CC3)C1 (stereo not drawn) the results were tim10-1 inh 41*, TIM10 inh 32, tim23-1 inh 30, V-ATPase pH 3, PfHsp90 set2 -10, SKKanGAS inh -7 and tim10-1 conf 33*.
CCn1ccnc1CN(C)Cc1cn(-c2cc(C)ccc2C)nc1-c1ccccc1 was read as tim10-1 inh 42*, TIM10 inh 27, tim23-1 inh 31, V-ATPase pH -3, PfHsp90 set2 -10, SKKanGAS inh 19 and tim10-1 conf 17.
